This is a sample that favours compounds with a hit; in the whole collection about 3.2% have one here.
SKN-1 inh = blocks SKN-1 activity in C. elegans | AID 624304 | C. elegans VP596 Pgst-4::GFP/RFP ratio, acrylamide-induced, 24 h | 0.49% of 360,000 active | inhibition, % at 21.8 µM;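 active = interference check ratio from 0.5 to 1.5 plus GFP to RFP signal ratio inhibition reaching or exceeding a fixed threshold, cut at about 30% in these data, passing the limit was not always enough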
NRP1-CendR mod = alters CendR peptide binding to human NRP-1; O14786; FAM-RPARPAR peptide binding to NRP-1, fluorescence polarization; inhibition, % at 25 µM; 0.85% of 360,000 active; AID 602438;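 active = inhibition or corrected inhibition above about 18%, plus a signal ratio from 0.5 to 1.5, limit read from the data, passing the limit was not always enough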
MEKK2 WT-MEK5 = raises or lowers MEK5 binding to wildtype human MEKK2 PB1 domain. Q9Y2U5. bead flow cytometry, Alexa488-MEK5 binding to MEKK2 WT; actives lie on both sides. binding response (% of control), % at 10 µM. 1.1% of 290,000 active; in the data active = binding response below about 67% or above about 130%
MEKK3 PB1 HTS = raises or lowers MEK5 binding to the human MEKK3 PB1 domain. 1.4% of 290,000 active. bead-based flow cytometry, Alexa488-MEK5 binding to MEKK3; actives lie on both sides; 0 = blocked by unlabeled MEK5, 100 = vehicle. binding response (% of control), % at 10 µM. Q99759;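 active = binding response more than 3 SD above or below the average of its plate-row segment, actives on both sides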;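 note: Alexa488 bead fluorescence after subtracting the streptavidin-only scavenger bead signal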
MEKK2 mut-MEK5 = signal of MEK5 binding to mutant human MEKK2 PB1 domain; bead flow cytometry, Alexa488-MEK5 binding to MEKK2 mutant; percent response, % at 10 µM; 0.35% of 290,000 active; AID 1530; in the data active = percent response above about 24%, passing the limit was not always enough
MEKK2wt confirm = raises or lowers MEK5 binding to wildtype human MEKK2, retest; binding response (% of control), % at 10 µM; shares compounds with MEKK3 PB1 HTS; bead flow cytometry, Alexa488-MEK5 binding to MEKK2 WT; actives lie on both sides; 2.4% of 5,900 active; in the data active = binding response below about 16% or above about 210%; inactive = in between
MEKK2mut-MEK5 = signal of MEK5 binding to mutant human MEKK2, retest; percent response, % at 10 µM; 2% of 5,900 active; bead flow cytometry, Alexa488-MEK5 binding to MEKK2 mutant; shares compounds with MEKK3 PB1 HTS; in the data active = percent response mostly above about 71%, no sharp cut-off; inactive = mostly below about 38%;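 note: higher means compound restores mutant binding toward wildtype level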
MEKK3-MEK5 inh = confirmation of inhibitors of MEK5 binding to human MEKK3 | shares compounds with MEKK3 PB1 HTS | bead flow cytometry, Alexa488-MEK5 binding to MEKK3; stronger effect = lower value | binding response (% of control), % at 10 µM | 1.8% of 5,900 active | AID 1894;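 active = binding response below 72% of control, or above a set upper limit, though filed actives all read lower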;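 note: 100% = DMSO only wells and 0% = binding blocked by excess unlabeled MEK5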
The depositor's hits bear a star; [ ] = another dose, or the depositor's remark.

What do the screens show for `COc1cccc(NC(=S)N(CCCN2CCCC2)Cc2cccn2Cc2ccc(Cl)cc2)c1`?
SKN-1 inh: -3; NRP1-CendR mod: -13; MEKK2 WT-MEK5: 177*; MEKK3 PB1 HTS: 113; MEKK2 mut-MEK5: 55*; MEKK2wt confirm: 164; MEKK2mut-MEK5: 38; MEKK3-MEK5 inh: 111

What do the screens show for `CCOc1cc(CNCC(C)C)cc(Cl)c1OCc1ccccc1`?
SKN-1 inh: 19; NRP1-CendR mod: 1; MEKK2 WT-MEK5: 121; MEKK3 PB1 HTS: 110; MEKK2 mut-MEK5: 2

Results for O=C(O)c1cc(O)ccc1NC(=O)c1cccc2ccccc12 ?
SKN-1 inh: -22; NRP1-CendR mod: -9; MEKK2 WT-MEK5: 122; MEKK3 PB1 HTS: 132*; MEKK2 mut-MEK5: 26; MEKK2wt confirm: 100; MEKK2mut-MEK5: -3; MEKK3-MEK5 inh: 103

What do the screens show for `CCN(CC)c1ccc(/C=N/NC(=O)CN2CCCc3ccccc32)cc1`?
SKN-1 inh: 2; NRP1-CendR mod: -1; MEKK2 WT-MEK5: 101; MEKK3 PB1 HTS: 139*; MEKK2 mut-MEK5: -1; MEKK2wt confirm: 96; MEKK2mut-MEK5: -6; MEKK3-MEK5 inh: 100

What do the screens show for `CCOc1ccc(CSc2nc(C)cc(COC)c2C#N)cc1OCC`?
SKN-1 inh: 2; NRP1-CendR mod: 1; MEKK2 WT-MEK5: 106; MEKK3 PB1 HTS: 105; MEKK2 mut-MEK5: 2

What do the screens show for `O=C(Cn1cnc2ccccc21)N/N=C/c1cccs1`?
SKN-1 inh: 0; NRP1-CendR mod: 15; MEKK2 WT-MEK5: 100; MEKK3 PB1 HTS: 129*; MEKK2 mut-MEK5: 2; MEKK2wt confirm: 105; MEKK2mut-MEK5: -2; MEKK3-MEK5 inh: 103

How did O=C1CCC(C(=O)N2CCN(c3ccccc3)CC2)CN1Cc1ccc(Cl)cc1 (stereo not drawn) do in these assays?
SKN-1 inh: -13; NRP1-CendR mod: 0

What do the screens show for `Cc1ccc(C)c(-c2nc3ccc(N)cc3[nH]2)c1`?
SKN-1 inh: 5; NRP1-CendR mod: 0; MEKK2 WT-MEK5: 33*[inhibitor]; MEKK3 PB1 HTS: 108; MEKK2 mut-MEK5: 13; MEKK2wt confirm: 104; MEKK2mut-MEK5: 7; MEKK3-MEK5 inh: 105

Results for COc1ccc(/C=N/Nc2cc(C)nc3ccc(Br)cc23)cc1 ?
SKN-1 inh: 24; NRP1-CendR mod: 1; MEKK2 WT-MEK5: 214*; MEKK3 PB1 HTS: 106; MEKK2 mut-MEK5: 73*; MEKK2wt confirm: 245*; MEKK2mut-MEK5: 120*; MEKK3-MEK5 inh: 107

What do the screens show for `Cc1c(N=C2SCC(=O)N2/N=C/c2ccccc2)c(=O)n(-c2ccccc2)n1C`?
SKN-1 inh: -10; NRP1-CendR mod: 13; MEKK2 WT-MEK5: 102; MEKK3 PB1 HTS: 129*; MEKK2 mut-MEK5: 0; MEKK2wt confirm: 97; MEKK2mut-MEK5: 0; MEKK3-MEK5 inh: 100

What do the screens show for `COc1ccc(-c2cn(-c3ccccc3)nc2C(=O)O)cc1OC`?
SKN-1 inh: 24; NRP1-CendR mod: 2; MEKK2 WT-MEK5: 112; MEKK3 PB1 HTS: 108; MEKK2 mut-MEK5: 14

How did CC(Sc1nnc(Cc2ccc3c(c2)OCO3)o1)C(N)=O (stereo not drawn) do in these assays?
SKN-1 inh: 1; NRP1-CendR mod: 4; MEKK2 WT-MEK5: 116; MEKK3 PB1 HTS: 133*; MEKK2 mut-MEK5: 5; MEKK2wt confirm: 101; MEKK2mut-MEK5: -4; MEKK3-MEK5 inh: 99

What do the screens show for `CCCCC(=O)NCCNc1nc2c(c(=O)n(C)c(=O)n2C)n1Cc1ccc(F)cc1`?
SKN-1 inh: -8; NRP1-CendR mod: 6; MEKK2 WT-MEK5: 101; MEKK3 PB1 HTS: 104; MEKK2 mut-MEK5: 1
